This is a sample that favours compounds with a hit; in the whole collection about 4.4% have one here.
USP1-UAF1 inh: inhibitors of human USP1/UAF1 deubiquitinase; recombinant USP1/UAF1, Ub-Rhodamine cleavage fluorescence; 390,000 tested, 0.23% active; AID 743255; O94782; Potency, µM (series often up to 57.1 µM), for the others: at the top dose activity change, negative = inhibition, usual class: inhibitors; active means well fitted inhibition curve with a large enough effect; inconclusive means small, poorly fitted or top-dose-only effect; inactive means no such curve, though single readings can be large or run the other way; further: potency means the concentration at half of the fitted maximal effect; on the % scale 0 is the no-effect control and ±100 the full control effect; nearly all actives have a fitted effect of over 60% in size
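USP1/UAF1 complex at 1 nM was preincubated with compound for 15 min at room temperature, then Ub-Rho substrate (150nM final) was added. Fluorescence (480/540 nm) was read kinetically, 6 reads every 60 seconds.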
TRHR agonist: activates the human TRH receptor; AID 493084; activation, % at 2 µM; 360,000 tested, 0.18% active; P34981; TRHR cells, calcium flux fluo-8, FDSS agonist mode; further: 0% is about no effect
Target sequence (P34981 whole entry, looked up): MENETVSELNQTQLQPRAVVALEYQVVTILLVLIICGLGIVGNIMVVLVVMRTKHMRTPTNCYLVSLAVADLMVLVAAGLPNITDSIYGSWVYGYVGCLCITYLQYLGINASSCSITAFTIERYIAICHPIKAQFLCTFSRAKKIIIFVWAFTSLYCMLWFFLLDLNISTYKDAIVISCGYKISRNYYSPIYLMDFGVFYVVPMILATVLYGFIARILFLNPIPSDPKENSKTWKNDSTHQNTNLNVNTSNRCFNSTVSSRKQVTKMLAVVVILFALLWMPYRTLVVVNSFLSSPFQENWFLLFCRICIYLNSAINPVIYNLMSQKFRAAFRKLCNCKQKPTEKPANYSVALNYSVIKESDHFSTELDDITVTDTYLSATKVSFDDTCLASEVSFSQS
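Read-out: compound-evoked intracellular calcium rise in TRHR cells, fluo-8 dye, kinetic FDSS fluorescence at 1 s/cycle following a 10-cycle baseline. Cells cultured overnight before dye loading (30 min–1.5 h, RT).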
D1 PAM: potentiators of human D1 dopamine receptor; 360,000 tested, 0.036% active; potentiation, % at 10 µM; HEK293 TREx D1 cells, calcium flux, dopamine EC20 potentiation; in the data active means potentiation above about 30%; further: 0% is about no effect
TRHR PAM: TRH receptor (human) allosteric enhancement; TRHR cells, fluo-8 calcium fluorescence, EC20 TRH enhancement; 360,000 tested, 0.66% active; enhancement, % at 2 µM; P34981; in the data active means enhancement above about 30%; further: 0% is about no effect
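Enhancer read-out: after compound pinning and an initial kinetic agonist-mode read, an EC20 of TRH (10 nM final) was injected and fluo-8 calcium signal (Ex 480/Em 530) followed at 1 s/cycle for 100 cycles in TRHR-expressing cells.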
D1 ag: agonists of human D1 dopamine receptor | 360,000 tested, 1% active | HEK293 T-REx D1 cells, calcium flux, agonist mode | activation, % at 2 µM | P21728; further: 0% is about no effect
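Tetracycline-induced HEK293 TREx D1 cells, force-coupled to calcium signalling, were dye-loaded with a no-wash calcium kit. Compound was pin-added after a 10 s baseline. Fluorescence was read kinetically at 1 cycle/s for 180 s, with calcium rises flagged as agonism.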
D1 antag: blocks dopamine activation of the human D1 receptor | P21728 | HEK293 TREx D1 cells, calcium flux, dopamine EC80; stronger effect = lower value | activity change, negative = inhibition, % at 10 µM | 360,000 tested, 3.2% active | AID 504652; in the data active means activity change below about -30%; further: on the % scale 0 is the no-effect control and ±100 the full control effect
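Tetracycline-induced HEK293 Trex D1 cells, force-coupled to calcium, dye-loaded; compounds added and read 180 s, then EC80 dopamine added and calcium flux tracked kinetically another 180 s.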
An asterisk follows results filed as active; ? = inconclusive; nt = no result given; ! = repeats disagree. Unless noted, no stated cut-off is given here; in the data, active means activation above about 30%; inactive means the rest.

SMILES | USP1-UAF1 inh | TRHR agonist | D1 PAM | TRHR PAM | D1 ag | D1 antag
Cc1ccc2c(c1)[C@@H]1CN(C)CC[C@@H]1N2S(=O)(=O)c1ccc(F)cc1 | -25.2% | 0.5 | -10.0 | -4.0 | 7.0 | -2.7
Oc1ccc(C23CC4CC(CC(C4)C2)C3)cc1O | -21.8% | 0.2 | -4.0 | -3.5 | 1.7 | -6.2
CCCCNC(=S)Nc1ccc(-c2nc3ccc(C)cc3s2)cc1 | -12.8% | 0.4 | -9.6 | 3.8 | 3.5 | -46.8*
Cc1cc2c(s1)c1c(C)nn(Cc3ccc(F)cc3)c(=O)c1n2C | nt | -0.8 | 3.3 | -1.6 | 2.9 | -3.1
COc1ccccc1CCC(=O)OCC(=O)Nc1ccc(C)c(S(=O)(=O)N2CCCCC2)c1 | -22.4% | 0.9 | -7.0 | -19.1 | 4.5 | -32.7*
O=C(NCCc1ccc(Cl)cc1)Nc1ccc(F)cc1 | -0.8% | 0.3 | -7.7 | -2.2 | 13.3 | -11.6
Cc1cccc(-n2ncc3c(NCCCN4CCCC4=O)ncnc32)c1 | -18.6% | -0.5 | -2.3 | 6.0 | 8.6 | 3.9
Cc1c(O)c2ccccc2oc1=O | -7.4% | 0.5 | 2.2 | 39.3* | 1.3 | 1.1
COc1ccc(CCN2C(=O)c3[nH]nc(-c4ccccc4O)c3C2c2ccc(OC)c(OC)c2)cc1 (configuration not stated) | -14.3% | -0.1 | 1.6 | 30.8* | 2.3 | -1.5
Cc1c(C(=O)NCc2ccccc2CN2CCCC2)oc2ccc(F)cc12 | -21.0% | 0.0 | nt | 0.7 | 5.5 | -32.5*
Cc1cc2c(s1)c1cnn(Cc3ccc(C)c(F)c3F)c(=O)c1n2C | nt | 0.1 | -6.6 | 3.4 | 1.4 | 5.2
COc1ccc(N(CC(=O)NC2CCCCC2)C(=O)c2ccc(C)s2)c(OC)c1 | -11.2% | -0.9 | nt | -7.6 | 0.5 | -34.8*
Cc1ccc(C(=O)N2CCc3cc(CNC(=O)CSc4ccccc4)ccc32)cc1 | -17.5% | -0.4 | -0.5 | -3.3 | 2.0 | 0.5
COc1ccc(S(=O)(=O)Nc2ccc3ccccc3c2)cc1C | -18.7% | 0.3 | -1.4 | 9.4 | 1.4 | -20.5
CCOC(=O)C1CCCN(C(=O)c2ccc3c(c2)N(Cc2ccccc2F)C(=O)c2ccccc2S3=O)C1 (configuration not stated) | -27.2% | 0.1 | 0.5 | -3.2 | 2.1 | -35.7*
CCOc1ccc(NC(=O)CCc2nnc3n(C)c(=O)c4sccc4n23)cc1 | -11.2% | -0.5 | -0.2 | 13.9 | 0.1 | -4.8
Cc1ccc(C)c(Cn2c3ccccc3c3cnn(CC(=O)NC4CCCCCC4)c(=O)c32)c1 | -10.9% | 0.6 | -2.1 | -5.2 | 4.0 | -10.8
Cc1cc(C(=O)N/N=C/C(Cl)=C/c2ccccc2)c(C)o1 | -24.8% | 0.3 | -4.2 | -5.5 | 4.0 | -32.6*
CCOc1ccc(CCNC(=O)CCc2c(C)nc3c(-c4ccccc4)c(C)nn3c2C)cc1OCC | ? | 0.1 | 0.6 | 11.9 | 2.3 | 4.4
Cc1cccc(C(=O)Nc2c(-c3ccc(F)cc3)nc3ccccn23)c1 | -1.2% | -0.5 | -0.6 | -1.7 | -0.9 | -21.1
CC(OC(=O)/C(C#N)=C/c1ccc(N(C)C)cc1)C(=O)N(C)c1ccccc1 (configuration not stated) | ? | 48.6* | -5.3 | 23.8 | 70.0* | -7.7
Cc1ccc(S(=O)(=O)N2CCC(=O)N(CCOC(=O)Nc3ccccc3C)CC2)cc1 | -20.8% | -0.5 | -5.9 | -0.5 | -4.1 | -31.0*
CC(=O)c1c(C)[nH]c(C(=O)COC(=O)c2ccc(Cl)nc2)c1C | -13.6% | 0.5 | -6.3 | 8.7 | 12.3 | -41.2*
CCCN(C(=O)NCc1noc2ccc(C)cc12)c1ccc(Cl)c(Cl)c1 | -17.8% | 0.6 | -1.7 | -5.2 | 8.8 | 3.7
O=C(O)c1ccc2c(c1)C(=O)N(C(Cc1ccccc1)C(=O)O)C2=O (configuration not stated) | -9.3% | -0.3 | -2.6 | -13.3 | 1.0 | 24.5
CCCCn1c(CN2CCN(c3cccc(Cl)c3)CC2)nc2c1c(=O)n(C)c(=O)n2C | -8.6% | -0.1 | 19.4 | 7.8 | 5.7 | -31.4*
CC(C)CNC(=O)NC1(C(F)(F)F)Oc2ccccc2O1 | -9.1% | 0.5 | -4.7 | 3.1 | 1.9 | 6.1
Oc1ccc(Nc2nc(N3CCCC3)c3ccccc3n2)cc1 | 0.1% | -0.5 | -9.8 | -1.0 | 1.3 | -40.0*
